The results in this text go back to PubChem BioAssay AID1259311 (ICCB-Longwood Screening Facility, Harvard Medical School, 2017).

Values joined by “and” are separate entries in the source; they are usually repeats but may differ in a detail not shown here. Identical values can stand only once. The campaign covered roughly 330,000 compounds. About 1,100 (0.33%) were called active. Cut-off read from the data, not from the text of the source: active = inhibition above about 85%; inactive = the rest. The list comes from a sample in which actives are over-represented; it also holds similar structures and randomly drawn compounds.

This assay in a line: growth inhibition of S. aureus RN4220, primary screen, OD600 (AID 1259311).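 Note: plate controls were untreated cells for no effect and reference antibiotic for full effect.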 The conditions noted are these: OD600, 16 h, active compounds read high.
By inhibition is commonly meant the drop in the measured response relative to a control, in per cent. Turning to `CC(C(O)c1ccccc1)N(C)C(=O)CCc1ccccc1` (stereo not given), the inhibition is 0.814% (inactive).

For the compound `NC(=O)C1CCN(C(=O)COc2cccc3cccnc23)CC1`, the inhibition is -6.77% (inactive).

Turning to `CC(=O)c1cccc(NC(=O)C2COc3ccccc3O2)c1` (stereo not given), the inhibition is 4.71% (inactive).

Regarding `CCN(CC)c1ccc(C(=O)c2cnc(N=CN(C)C)s2)cc1`, the inhibition is 8.12% (inactive).

For `O=C(Nc1nnc(C2COc3ccccc3O2)o1)c1ccc(F)cc1` (stereo not given), the inhibition is 98.2% (active).

In the case of `CC(C)(C=NO)N(O)C=C1C=CC(=O)C=C1`, the inhibition was 1.68% (inactive).

As for `Clc1ccc(NN=Cc2cccs2)nn1`, the inhibition was 4.84% (inactive).

In the case of `CC(C)CCn1c(=O)c(C(=O)NN=Cc2cccc(F)c2)c(O)c2ccccc21`, the inhibition was 101% (active).

As to `COc1ccc(C2=NN(c3nc4ccccc4s3)C(=O)C2)cc1`, the inhibition was 97.7% (active).

For `CN1CCN(CCC(=O)NN=Cc2cc([N+](=O)[O-])ccc2O)CC1`, the inhibition was 88.7% (active).

Take `Cc1cc(C)n(C(=O)CCNC(=O)c2ccccc2Cl)n1`: the inhibition is 4.12% (inactive).

Regarding `CCNc1nc(NCC)nc(NN=Cc2ccc(O)c(OC)c2)n1`, the inhibition was 4.03% (inactive).

On to `COc1cccc(C=NNc2ncnc3c2ncn3Cc2ccccc2)c1O`, for which the inhibition was 9.44% (inactive).

For the compound `O=C(CC(O)(C(F)(F)F)C(F)(F)F)Nc1ccc(Cl)c(Cl)c1`, the inhibition was 100% (active).

As to `O=C(NN=Cc1ccc(OC(F)F)cc1OC(F)F)c1ccc(Br)cc1`, the inhibition is 3.44% (inactive).

Turning to `Cc1ccc(C=NNC(=O)CSc2nc3ccccc3c(=O)n2-c2ccccc2)s1`, the inhibition is -0.0121% (inactive).

`O=C(O)C(c1ccccc1)N1C(=O)/C(=C\c2ccc(-c3cccc(Cl)c3)o2)SC1=S` (stereo not given): the inhibition was 95.5% (active).

As to `COC(=O)c1cc(OC)ccc1-c1ccc(OC)cc1`, the inhibition was -2.37% (inactive).

As to `CCN(CC)S(=O)(=O)c1cccc(-c2n[nH]c(=S)n2N=Cc2ccc(OC)cc2)c1`, the inhibition is 15% (inactive).

For the compound `COc1ccc(C(=O)Nc2cccc(/C=C(/CCC(=O)O)c3nc4ccccc4s3)c2)cc1`, the inhibition is 19.7% (inactive).

For `CC(=NNC(=O)CNC(=O)C1COc2ccccc2O1)c1ccc([N+](=O)[O-])cc1` (stereo not given), the inhibition was 2.91% (inactive).

As for `COc1ccc(C2CC(=O)C=C(c3ccc(C)cc3)C2)cc1` (stereo not given), the inhibition is 5.1% (inactive).

Take `O=S(=O)(NN=Cc1ccc(OC2CSC2)cc1)c1ccccc1`: the inhibition is 2.43% (inactive).

Take `Cn1ccc(=Nc2ccc(NC(=O)c3ccc(N=c4ccn(C)c5ccc([N+](=O)[O-])cc45)cc3)cc2)cc1`: the inhibition is 95.4% (active).

For the compound `O=C(Nc1ccc2ccccc2c1)/C(=C/c1cccc(Br)c1)NC(=O)c1ccco1`, the inhibition was 0.361% (inactive).

As for `CC(=NNc1cc(C)nc(NCc2ccccc2)n1)c1ccc([N+](=O)[O-])cc1`, the inhibition is -7.45% (inactive).

For `Cc1cccc(NC(=O)c2ccc([N+](=O)[O-])o2)c1`, the inhibition was 35.2% (inactive).

In the case of `O=S(=O)([N-]c1nc2ccccc2nc1-[n+]1ccc(Cc2ccccc2)cc1)c1ccc(Br)s1`, the inhibition was 94.6% (active).

For the compound `Cc1ccc(OCC(=O)NCCCNC(=O)c2ccco2)cc1C`, the inhibition was -1.59% (inactive).

Turning to `O=C(O)CC1(CC(=O)Nc2cccc(C(F)(F)F)c2)CCCC1`, the inhibition is 3.93% (inactive).

Consider `Cc1cccc(OCC(=O)NN=Cc2ccc(N(C)C)cc2)c1`, for which the inhibition was 6.39% (inactive).

For the compound `CCCc1c(C(=O)NN=Cc2ccc(OC)c(OCc3ccccc3)c2)nnn1-c1nonc1N`, the inhibition was 14% (inactive).

As to `Cc1c(O)ccc(C(Cc2ccc3ccccc3n2)=NN)c1O`, the inhibition is 4.37% (inactive).

`Cc1ccc(NC(=S)Nc2ccc(F)cc2)cc1`: the inhibition was -0.939% (inactive).

For the compound `COc1cc(C(=O)NN=Cc2cn(Cc3cccc(F)c3)c3ccccc23)ccc1O`, the inhibition is -2.54% (inactive).

For the compound `Cc1ccc(C=NNC(=O)c2ccco2)cc1`, the inhibition was -0.191% (inactive).

Turning to `Cc1nn(Cc2ccc(F)cc2)c(Cl)c1C=NNC(=O)c1cccnc1`, the inhibition was 4.34% (inactive).

Regarding `COc1ccc(-c2csc3ncnc(N4CCN(S(=O)(=O)c5ccccc5C#N)CC4)c23)cc1`, the inhibition was 96.6% (active).

For `N=C1C(c2nc3ccccc3s2)=C(O)CN1NC(=O)c1ccc([N+](=O)[O-])cc1`, the inhibition is 31.5% (inactive).

Consider `O=C(NN=Cc1ccc(F)cc1)c1ccc(F)cc1`, for which the inhibition is 4.01% (inactive).

Regarding `NC1=NCC(Cc2ccc(O)cc2)N1CC1CCCCC1` (stereo not given), the inhibition was 4.08% (inactive) and -3.38% (inactive).

As to `CCOC(=O)C1(CCOc2ccccc2)CCN(Cc2cc(OC)cc(OC)c2)CC1`, the inhibition was 1.85% (inactive).

As for `CC(=NNC(=O)CNS(=O)(=O)c1ccc(C)cc1)c1cccc([N+](=O)[O-])c1`, the inhibition was -3.24% (inactive).

With `N#C/C(=C/c1ccc(Cl)cc1)NC(=O)c1ccccc1`, the inhibition is -6.37% (inactive).

As for `C#CCOCCOCCOCCNc1nc(N2CCN(C(=O)C(CCCCN)n3cc(CCC(=O)O)nn3)CC2)nc(N2CCN(C(=O)C(C(C)O)n3cc(CCCCN)nn3)CC2)n1` (stereo not given), the inhibition was -0.306% (inactive).

On to `CC1(C)SC2C(NC(=O)COc3ccccc3)C(=O)N2C1C(=O)O` (stereo not given), for which the inhibition was 99.8% (active).

As for `CON=Cc1ccc(Sc2ccc(C)cc2)c([N+](=O)[O-])c1`, the inhibition is -19% (inactive).

Turning to `O=C(CCl)N(Cc1cccc([N+](=O)[O-])c1)c1cccc(Cl)c1`, the inhibition was 94.9% (active).

With `Cc1cc(=O)n2[nH]c(-c3cccc(Cl)c3)cc2n1`, the inhibition was 0.714% (inactive).

In the case of `COc1cccc(C=NNc2cc(-n3nc(C)cc3-c3ccccc3)ncn2)c1O`, the inhibition was 99.8% (active).

On to `CCCn1c(=O)c(C(=O)NN=Cc2ccc(F)cc2)c(O)c2ccccc21`, for which the inhibition is 101% (active).

On to `COc1ccc2c(c1)SC(C)CC2=O` (stereo not given), for which the inhibition is -12.2% (inactive).

For the compound `Cc1nc2ccccc2c(=O)n1-c1ccc(Cl)cc1Cl`, the inhibition was 2.26% (inactive).

`Cc1[nH]c2ccccc2c1C=NNC(=O)CNC(=O)c1cccs1`: the inhibition was 2.5% (inactive).

As to `CC(=NNC(=O)c1nnn(-c2nonc2N)c1CSc1ccc(C)cc1)c1ccco1`, the inhibition was 4.06% (inactive).

Consider `CCOC(=O)NN=C(C)/C=C/c1ccco1`, for which the inhibition is -0.0294% (inactive).

In the case of `N#CC(=NNc1ccc(Cl)cc1)C(=N)N1CCCCC1`, the inhibition is -2.55% (inactive).

Turning to `COc1ccc(S(=O)(=O)N2CCN(c3ncnc4c(-c5ccccc5)nsc34)CC2)cc1`, the inhibition was 4.04% (inactive).

Take `CC(C)(C)Cc1nnc(NC(=O)c2cc(-c3ccccc3)nc3ccccc23)s1`: the inhibition is -1.74% (inactive).

For the compound `CC(=O)OCC(=O)C1CCC2C3CCC4CC(O)CC[C@]4(C)C3C(=O)C[C@]12C` (stereo not given in full), the inhibition is 2.69% (inactive).
